Screening data deposited in PubChem by National Center for Advancing Translational Sciences (NCATS).
The full list was thinned out, with hits kept by preference.
Pf Dd2 growth: blocks in vitro growth of P. falciparum Dd2; P. falciparum Dd2 growth, SYBR Green, 72 h; Potency, µM (series often up to 28.9 µM), for inactives: at the top dose activity, negative = inhibition, hits mostly inhibitors; hit rate 4.3% among 120,000; AID 1347417; active means well fitted inhibition curve with a large enough effect;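 further: plate controls were DMSO vehicle for no effect and reference drug for full effect; nearly all actives have a fitted effect of over 65% in size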
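Readout: SYBR Green fluorescence, 485 nm excitation, 535 nm emission, after ~16 h lysis at 37C. Before that, Dd2-infected red cells (2.5% hematocrit) grew 72 h with compound, 29 uM top final concentration.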
The depositor's hits bear a star; i = inactive; ! = not confirmed by another sample; [ ] = dose if it differs, or a comment. Potency means the concentration at half of the fitted maximal effect.

SMILES	Pf Dd2 growth
O=C(CCC1CCCC1)N1C[C@@H](CO)[C@H](c2ccncc2)C1	i
O=C1CC2(CCN(C(=O)c3ccc(C(F)(F)F)cc3)CC2)Oc2cc(Cl)ccc21	-4%
CN(C)CCN(Cc1ccco1)C(=O)c1oc2ccccc2c1NC(=O)c1ccccc1	11µM*
COc1ccccc1C(=O)NC1CCN(c2cc(-c3ccc(Cl)cc3)[nH]n2)CC1	i
Cc1ccc(C(=O)N2CCc3sc(C(=O)NCc4ccc(C)o4)cc3C2)cc1	11µM*
COC(=O)c1cccc(NC(=S)N[C@H]2CO[C@H]3[C@@H]2OC[C@@H]3n2cc(CC3CCCCC3)nn2)c1	i
CC(C)N1CCN(C(=O)c2cc3c(n2C)CCN(Cc2ccc(F)cc2)C3)CC1	i
COc1ccc(CN2Cc3[nH]cnc3C[C@H]2c2nc(-c3ccc(C)cc3)no2)cc1	22µM*
O=C1c2c(nc(COc3ccc4c(c3)OCO4)n2Cc2ccccc2)NCCN1Cc1cccc(Cl)c1	-14%
CC(C)N1CCC[C@H]1c1nc(-c2ccc(N3CCN(C)CC3)nc2)no1	10µM*
CC(C)c1nc2c(c(-c3ccc(Cl)cc3)n1)CCN(CC1CC1)CC2	-18%
CC(=O)NCC(c1ccc2c(c1)OCO2)N1CCN(c2ccccc2)CC1 (stereo not drawn)	-2%
c1ccc(-c2nnc3n2CCN(Cc2ccsc2)C3)cc1	-23%[44.1 µM]
CNC(=O)NC[C@H]1CCN(Cc2cccc(F)c2F)C[C@H]1N(C)C	-4%
COc1ccc(OC)c(NC(=O)Cn2cc(C(=O)c3ccc(Cl)cc3)c(=O)c3cc(OC)ccc32)c1	8.9µM*
CCOc1ccc(N2CC(c3nc4ccccc4n3CCC3CCCCC3)CC2=O)cc1 (stereo not drawn)	11µM*
O=S(=O)(Nc1ccc(Br)cc1F)c1ccc2nc(-c3ccccc3)[nH]c2c1	3%
C#CCN(C)Cc1nc(C2(O)CCN(C3CCC3)CC2)cs1	10µM*
O=C(CCc1ccccc1)N1C[C@@H](CO)[C@H](c2ccncc2)C1	2%
CC1=C(c2ccc(C)c(C)c2)S(=O)(=O)N=C1N1CCC(C(=O)N2CCC(C(N)=O)CC2)CC1	i
COc1ccc(-c2nc(-c3ccccc3)nc3c2CN(C(=O)c2ccc(C(F)(F)F)cc2)CC3)cc1	8.9µM*
c1cncc(-c2ccnc(NCCCn3nccc3C3CC3)n2)c1	-28%
CCO[C@H]1C[C@@H](O)C12CCN(C(=O)CCCc1ccccc1)CC2	-13%
CN(C)c1ccc(CN[C@H]2CO[C@H]3[C@@H]2OC[C@H]3OC(=O)Nc2ccc(Oc3ccccc3)cc2)cc1	i
CCc1nc2c(c(-c3ccc(O)cc3)n1)CCN(C(=O)c1ccc(OC)cc1)CC2	i
SMILES	Pf Dd2 growth
COc1ccc(/C=C/CN2CCC3(CC2)C(=O)N(Cc2cccnc2)C(=O)N3C)cc1	-27%
COc1cccc(F)c1-c1ccc(COc2ccc3c(cnn3CCC(=O)O)c2)cc1	-20%[44.1 µM]
c1cc(-c2n[nH]c(C3CCCCN3)n2)ccn1 (stereo not drawn)	0%
CSc1ncc(C(=O)N2CCN(c3cc(C)ccc3C)CC2)c(C)n1	16%
O=C(c1ccc2c(c1)N(Cc1cccc(Cl)c1)C(=O)c1ccccc1S2=O)N1CCC(Cc2ccccc2)CC1 (stereo not drawn)	-25%
O=C(N[C@@H]1CN(Cc2ccc(F)cc2F)C[C@H]1CO)c1cnccn1	-10%
COc1ccc(-c2noc(-c3nnn4c3COC(c3ccc(C)cc3C)C4)n2)c(OC)c1 (stereo not drawn)	i
CCc1nc(CN2CCN(Cc3ccc(C)o3)C(CCO)C2)c(C)[nH]1 (stereo not drawn)	-10%
COc1ccc(NC(=O)NC[C@H]2O[C@H](Cc3cc(-c4cccc(O)c4)on3)CC[C@@H]2O)cc1	-10%
O=c1[nH]c(C2CCCN(Cc3ccc(-c4ccccc4)cc3)C2)nc2ccc(F)cc12 (stereo not drawn)	8.9µM*!
CCOc1cccc(CNc2ccc(O)cc2)c1OCc1ccccc1Cl	i[5.79 µM]
CC(C)CCN1CCCC2(C1)C(=NC1CCCC1)NC(=O)N2c1cccnc1 (stereo not drawn)	-14%
CC1CCN(c2nc3ccc(C(=O)NCc4ccccc4)cc3s2)CC1	-27%
Cc1ccc(C2(O)CCN(c3cc(C(F)(F)F)ccn3)CC2)nc1	-8%
Cc1cccc(N2C(=O)CSC23C(=O)N(CC(=O)Nc2cccc(Cl)c2)c2ccccc23)c1 (stereo not drawn)	14µM*
O=C(NCc1cccs1)c1ccc2c(c1)OCCN(CCC(F)(F)F)C2	i
CN(C)C[C@@H]1CN(C2CCOCC2)C[C@H]1NS(=O)(=O)c1ccc(C#N)cc1	i
COCCNC(=O)[C@H]1C[C@H](Oc2ccccc2)CN1S(=O)(=O)c1c(C)noc1C	-9%
O=C1NCCCC12CCN(Cc1cccc(C(F)(F)F)c1F)C2 (stereo not drawn)	-20%
CC(=O)Nc1ccc(S(=O)(=O)N[C@@H]2C=C[C@@H](c3c(C)nn(-c4ccc(C(C)(C)C)cc4)c3C)C2)cc1	i
CCCCN(CC)CCCNC(=O)c1cc2c(=O)oc3ccc(C)cc3c2s1	10%
COCCn1ncc(N2CCCC(CC(=O)N(C)CCc3ccccn3)C2)cc1=O (stereo not drawn)	i
O=C(C1CCN(C(=O)N2CC3CC(C2)[C@H]2CCCC(=O)N2C3)CC1)N1CCN(c2ccccn2)CC1 (stereo partly drawn)	i
COc1ccc(NC(=O)c2ccc3c(=O)n4nc(Nc5ccccc5C)sc4nc3c2)cc1	-10%
O=C(NC1CC1)c1ccc2nnc(-c3ccc(F)cc3)n2c1	10%[44.1 µM]
SMILES	Pf Dd2 growth
CCOc1ccccc1C1C(C(=O)Nc2ccccc2OC)=C(C)Nc2nc3ccccc3n21 (stereo not drawn)	-19%
O=C(Cn1nc2c(cc1=O)CCCCC2)NCCc1cccc(F)c1	2%
CC(C)CCN(C1CCOCC1)C1CCN(C(=O)c2ccncc2)CC1	-15%
CC(=O)N1CCN(C(=O)c2cc3ccccc3[nH]c2=O)CC(O)C1 (stereo not drawn)	2%
O=C(NCc1cccc(C(F)(F)F)c1)C1CN(c2cccc(Cl)c2)C(=O)N1 (stereo not drawn)	i
C[C@H]1[C@@H]2[C@H]3OC(=O)[C@@H](C)[C@@H]3CC[C@@]2(C)CC[C@@H]1NC(=O)CC(C)(C)C	1.3µM*
CCS(=O)(=O)Nc1ccc(C2(C(=O)Nc3cccc(F)c3C)CCCCC2)cc1	11µM*
CC1=C[C@@H](CNC(=O)C2CCCCC2)[C@H](C(C)C)C[C@H]1CC(=O)NCc1cccnc1	-22%[44.1 µM]
CCN1c2cc(C(=O)NCc3ccc(OC)c(OC)c3)ccc2C(=O)N2CCCCCC21 (stereo not drawn)	-23%
CC(C)NC(=O)C[C@@H]1c2nc(NC(=O)c3c(F)cccc3F)sc2C[C@@H]2[C@](C)(CO)[C@H](O)CC[C@]21C	-8%
NC1(C(=O)N2CCOC(CC(c3ccccc3)c3ccccc3)C2)CC1 (stereo not drawn)	10µM*
CC(=O)Nc1ccc(CN(CCN2CCCCC2)CC2CCCN(C3CCCC3)C2)cc1 (stereo not drawn)	-26%
Cc1ccc(NCc2cccn2-c2nnc(N3CCC(C(=O)NCc4ccc(OC(C)C)cc4)CC3)s2)cc1	-28%
COc1cc2c(cc1OC)C(CNC(=O)c1ccccc1)N(C(=O)Nc1cccc(F)c1)CC2 (stereo not drawn)	-11%
O=C(NC1CCCN(c2cc(-c3ccccc3)[nH]n2)C1)C1CCCC1 (stereo not drawn)	-11%
Fc1ccc(-c2cc(CC3(NCc4cccnc4)COC3)no2)cc1	-11%[44.1 µM]
OC1(c2csc(CN3CCN(c4ccccn4)CC3)n2)CCNCC1	2%[44.1 µM]
Cc1cc(-c2cc3[nH]ccc3c(C(=O)NCc3c(C)cc(C)[nH]c3=O)n2)ccn1	-22%[44.1 µM]
CCOC(=O)c1ccc(NC(=O)Cn2cccc2-c2nc(-c3ccc(OC)c(F)c3)no2)cc1	40%
Cc1cc(-c2cc3c(nc2-c2ccccc2)nc(C(=O)NCCN(C)C)n3C)ccn1	-20%[44.1 µM]
Cc1noc(-c2cccc(OC3CN(C(=O)c4sccc4C)C3)c2)n1	1%[5.79 µM]
O=C(c1ccoc1)N1CCC(c2noc(CO)n2)C1 (stereo not drawn)	-9%
O=C(NC[C@H]1O[C@H](Cc2cc(CN3CCOCC3)on2)CC[C@@H]1O)N1CCOCC1	13%[44.1 µM]
